Assay results taken from PubChem BioAssay AID651602 (The Scripps Research Institute Molecular Screening Center, 2012).
Among all 360,000 compounds or so, about 950 (0.26%) were called active. The full list was thinned out, with actives kept by preference. A number with no mark means an inactive call. Rule as the data show it: active = inhibition above about 11%; inactive = the rest.

Test: growth loss of phage-infected E. coli, primary screen, RecBCD inhibitor project, absorbance, with phage, HTS (AID 651602)
Settings: at 11.9 µM, active compounds read high

| SMILES | inhibition |
| --- | --- |
| COc1ccc(-c2ccccc2C2Cc3nnccc3CN2C(=O)Nc2ccccc2)cc1 (stereo not given) | 3.48% |
| CCN1C(=O)N[C@@H]2C[C@H](C(=O)N3CCCC3)[C@H](C)[C@H](c3ccccc3)C[C@@H]21 | 4.26% |
| Nc1nc2c(ncn2[C@@H]2O[C@H](C(=O)N[C@@H](Cc3ccccc3)C(=O)NCc3ccccc3)[C@@H](O)[C@H]2O)c(=O)[nH]1 | 3.17% |
| C[C@H](O)[C@@H]1CN2CCc3ccc(-c4ccc5c(c4)OCO5)cc3[C@@H]2C[C@@H]1N(C)C(=O)C1CCCCC1 | 4.59% |
| Oc1cccc(/C=N/Nc2ccc(Cl)nn2)c1O | 13.1% (active) |
| CN1CCCc2nc(-c3ccccc3)ccc21 | 2.87% |
| CCOc1ccccc1C(=O)N1CCC[C@@H]1C(=O)N1CCC[C@H]1C(=O)NCc1ccccc1 | 2.4% |
| Cc1cn(C2OC[C@@H](O)[C@@H]2CO)c(=O)[nH]c1=O (stereo not given in full) | 0.95% |
| Oc1c(Cl)cc(Cl)c(Cl)c1Cc1c(O)c(Cl)cc(Cl)c1Cl | 17.2% (active) |
| CCCCCCCCN1C(=O)[C@@H](CC(=O)N2CCN(C(=O)OCC)CC2)C[C@@]2(C(=O)OC)C1=C[C@H](C1CCCC1)O[C@@H]2C | 0.85% |
| CCn1c(=O)cc(SCC(=O)NCc2ccc3c(c2)OCO3)c2ccccc21 | 1.95% |
| CN(O)C(=S)c1ccccc1 | 28.3% (active) |
| COC(=O)[C@]1(Cc2ccccc2)NC=C(C(=O)c2ccccc2)[C@@H]1c1cccc(OC)c1 | 0.08% |
| CCc1ccc(C2=CC(=O)CC(C)(C)C2=O)cc1 | 1.83% |
| COC(=O)C1=C(C)N(Cc2ccccc2C(F)(F)F)C(=NCC2CC2)NC1c1cccc(Cl)c1 (stereo not given) | 0.63% |
| O=C(/C=C/c1ccc(Cl)cc1)Nc1ccc(Br)cn1 | -0.92% |
| N#Cc1cccc(C(=O)NCC2CCN(C(=O)C(=O)c3cc4ccccc4o3)CC2)c1 | 1.78% |
| Cc1nc(NC(=O)C(C)(C)C)sc1[N+](=O)[O-] | 0.38% |
| COc1cccc(CNC(=O)c2nnn(CC(=O)Nc3cc(Cl)ccc3C)c2N)c1 | -1.55% |
| CC(C)C[C@H](NC(=O)CC1CCCC1)C(=O)N1CCC[C@H]1C(=O)NCc1ccccc1 | -1.58% |
| COC(=O)[C@H](CC(C)C)NS(=O)(=O)c1c(F)cccc1F | 4.61% |
| CCN(CC)S(=O)(=O)c1ccc(N2CCCC2)c(NC(=O)c2ccc([N+](=O)[O-])o2)c1 | 0.78% |
| C=CC1=C(C(=O)O)N2C(=O)[C@@H](NC(=O)/C(=N\OCC(=O)O)c3csc(N)n3)[C@H]2SC1 | 99.8% (active) |
| CN1C(=O)C2CC(O)C(SC3CC4C(=O)N(C)C(=O)C4CC3O)CC2C1=O (stereo not given) | 5.11% |
| COC(=O)[C@]12C[C@H](CC(=O)NCCc3ccccc3OC)C(=O)N(Cc3ccccc3)C1=C[C@H](C(C)C)O[C@@H]2C1CC1 | 1.94% |
